{"source": "PubChem BioAssay AID504580", "about": "(NMMLSC, 2011)", "note": "Fewer than 10 of roughly 2,000 compounds were called active. These entries were drawn from the full list. Values without a mark were called inactive.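 The calls were made as follows: active = compounds that quench the bead-bound fluorescent RNA probe, cutting fluorescence to under half of the solvent control; inactive = the rest.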"}
{"assay": "bead-bound FAM aptamer signal quenchers – biochemical, single point, cherry pick 1, flow cytometry, artefact control for GRK2 RNA aptamer inhibitor project, confirmation (AID 504580);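 also: counterscreen run without GRK2 so only probe quenching by compound is measured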", "conditions": "Carboxyfluorescein RNA aptamer on beads, flow cytometry quenching; at 10 µM; hits give low values"}
{"smiles": "O=C(c1ccc(Cl)cc1)c1ccc(OCC(O)CN2CCCCC2)cc1", "note": "(stereo not drawn)", "fluorescence response (% of DMSO)": "101%"}
{"smiles": "Cc1ccc(-c2nn(-c3ccccc3)cc2/C=C2\\SC(=S)N(CCCCCC(=O)O)C2=O)o1", "fluorescence response (% of DMSO)": "136%"}
{"smiles": "C=C(C)C(=O)Nc1cccc(C2=NOC3(C2)C[C@H](C(N)=O)N(C(=O)C(c2ccccc2)c2ccccc2)C3)c1", "note": "(stereo partly drawn)", "fluorescence response (% of DMSO)": "102%"}
{"smiles": "Cc1cc2cc(CNC(=O)c3cccs3)ccc2[nH]1", "fluorescence response (% of DMSO)": "86.2%"}
{"smiles": "CCN1/C(=C\\c2ccc3ccccc3[n+]2CC)Sc2cc(C)ccc21", "fluorescence response (% of DMSO)": "173%"}
{"smiles": "COc1ccc(C(=O)NCCNc2ccc([N+](=O)[O-])cn2)cc1", "fluorescence response (% of DMSO)": "99.4%"}
{"smiles": "O=C(CCS(=O)(=O)c1ccc(Br)cc1)NCCc1ccc(Cl)cc1", "fluorescence response (% of DMSO)": "102%"}
{"smiles": "CCOc1ccccc1C(=O)NCc1ccco1", "fluorescence response (% of DMSO)": "96%"}
{"smiles": "Cc1nn(Cc2ccc(F)cc2)c(C)c1NC(=O)c1noc2c1CCc1ccccc1-2", "fluorescence response (% of DMSO)": "97%"}
{"smiles": "COc1ccc(Nc2cc(Sc3ccc(OC)cc3)ncn2)cc1", "fluorescence response (% of DMSO)": "101%"}
{"smiles": "CC(C)CN(C(=O)c1cccc(S(=O)(=O)N2CCCCC2)c1)C1CCS(=O)(=O)C1", "note": "(stereo not drawn)", "fluorescence response (% of DMSO)": "102%"}
{"smiles": "CCOC(=O)C(C)n1cnc2scc(-c3ccc(C)c(C)c3)c2c1=O", "note": "(stereo not drawn)", "fluorescence response (% of DMSO)": "95.4%"}
{"smiles": "O=C(Nc1ccc(-c2nnc(-c3ccccc3)o2)cc1)c1ccc(Br)o1", "fluorescence response (% of DMSO)": "98.8%"}
{"smiles": "CCN1/C(=C/c2ccc3ccc(C)cc3[n+]2CC)Sc2ccccc21", "fluorescence response (% of DMSO)": "142%"}
{"smiles": "O=C(NNc1ncnc2c1cnn2-c1ccccc1)c1ccco1", "fluorescence response (% of DMSO)": "97.9%"}
{"smiles": "Cc1ccccc1CN1CCN(CC(=O)NCc2ccccn2)C1=O", "fluorescence response (% of DMSO)": "101%"}
{"smiles": "COc1cc(C(=O)OCC(=O)N(CC(C)C)C2CCS(=O)(=O)C2)ccc1OCC(C)C", "note": "(stereo not drawn)", "fluorescence response (% of DMSO)": "91.4%"}
{"smiles": "O=C(COC(=O)c1ccc(F)cc1F)Nc1ncccn1", "fluorescence response (% of DMSO)": "95.8%"}
{"smiles": "O=C(NCC12CC3CC(C1)CC(CNC(=O)N1CCCC1)(C3)C2)N1CCCC1", "fluorescence response (% of DMSO)": "98.2%"}
{"smiles": "Cc1csc(=O)n1CC(=O)OCC(=O)N(CC(C)C)c1c(N)n(Cc2ccccc2)c(=O)[nH]c1=O", "fluorescence response (% of DMSO)": "99.2%"}
{"smiles": "CCC(=C/c1sc2ccc3ccccc3c2[n+]1C)/C=C1\\Sc2ccc3ccccc3c2N1C", "fluorescence response (% of DMSO)": "10.7% (active)"}
{"smiles": "Cc1cccc(NC(=O)C2CCCN(C(=O)NCc3ccccc3)C2)c1C", "note": "(stereo not drawn)", "fluorescence response (% of DMSO)": "102%"}
{"smiles": "OC(CN=c1sc2ccccc2n1CC(O)COc1ccccc1)COc1ccccc1", "note": "(stereo not drawn)", "fluorescence response (% of DMSO)": "95.8%"}
{"smiles": "COC(=O)N/N=C/c1ccc(/C=N/NC(=O)OC)cc1", "fluorescence response (% of DMSO)": "100%"}
{"smiles": "CSc1nc2ccccc2c(=O)n1Cc1ccc(F)cc1", "fluorescence response (% of DMSO)": "100%"}
{"smiles": "C/C(=N\\Nc1nc2ccccc2[nH]1)c1cccs1", "fluorescence response (% of DMSO)": "92.8%"}
{"smiles": "O=C(NC(=O)c1cc(OCC(F)(F)F)ccc1OCC(F)(F)F)Nc1ccccc1", "fluorescence response (% of DMSO)": "103%"}
{"smiles": "Cc1cc(/C=C2\\SC(=O)N(C)C2=O)c(C)n1-c1cccc(C(=O)O)c1", "fluorescence response (% of DMSO)": "96.6%"}
{"smiles": "CN(CC(=O)Nc1ccc(N2CCOCC2)cc1)CC(=O)Nc1ccccc1[N+](=O)[O-]", "fluorescence response (% of DMSO)": "101%"}
{"smiles": "COC(=O)c1ccc(C)c(NC(=O)C2CC(=O)N(C3CCCC(C)C3C)C2)c1", "note": "(stereo not drawn)", "fluorescence response (% of DMSO)": "94.9%"}
{"smiles": "COc1ccc(Cl)cc1NC(=O)CCS(=O)(=O)c1cc2c(cc1C)NC(=O)CO2", "fluorescence response (% of DMSO)": "99.6%"}
{"smiles": "Cn1c(=O)[nH]c(=O)c2c1nc(N1CCN(C(c3ccccc3)c3ccccc3)CC1)n2CCO", "fluorescence response (% of DMSO)": "98.3%"}
{"smiles": "CNS(=O)(=O)c1cccc(C(=O)NCC2CCCCC2)c1", "fluorescence response (% of DMSO)": "101%"}
{"smiles": "O=C1C2N=NN(CC(=O)N3N=C(c4cccc5ccccc45)CC3c3ccccc3)C2C(=O)N1c1ccccc1", "note": "(stereo not drawn)", "fluorescence response (% of DMSO)": "91.2%"}
{"smiles": "COc1ccc(NC(=O)CN(C)C(=O)c2cc(-c3ccc(C)o3)nc3ccccc23)cc1", "fluorescence response (% of DMSO)": "100%"}
{"smiles": "CCCc1nc2ccccc2c(=O)n1NC(=O)c1c(O)c2ccccc2[nH]c1=O", "fluorescence response (% of DMSO)": "101%"}
{"smiles": "COc1ccc(-n2nc(C(=O)NCC(=O)N3CCCCCC3)c3ccccc3c2=O)cc1Cl", "fluorescence response (% of DMSO)": "105%"}
{"smiles": "Cc1ccccc1-c1nnn(CC(=O)c2ccc(S(=O)(=O)N3CCCC3)cc2)n1", "fluorescence response (% of DMSO)": "96.4%"}
{"smiles": "CC(=O)N1CC[n+]2c(-c3ccc([N+](=O)[O-])cc3)csc21", "fluorescence response (% of DMSO)": "103%"}
{"smiles": "CCOCCCNC(=O)C(NC(=O)CNC(=O)c1ccccc1)c1ccc(OC)cc1", "note": "(stereo not drawn)", "fluorescence response (% of DMSO)": "96%"}
{"smiles": "NC(=O)C1CCN(C(=O)c2ccc3c(=O)n(Cc4cccc(Br)c4)c(=S)[nH]c3c2)CC1", "fluorescence response (% of DMSO)": "98.1%"}
{"smiles": "COc1ccc(N2CCN(C(CNS(=O)(=O)c3ccc(C)cc3)c3ccccc3)CC2)cc1", "note": "(stereo not drawn)", "fluorescence response (% of DMSO)": "98.2%"}
{"smiles": "CC(NC(=O)C1CCCN(S(=O)(=O)c2ccc(-n3cnnn3)cc2)C1)c1ccc(F)cc1", "note": "(stereo not drawn)", "fluorescence response (% of DMSO)": "105%"}
{"smiles": "O=C(c1cc2cc(F)ccc2[nH]1)N1CCN(c2ccc(F)cc2)CC1", "fluorescence response (% of DMSO)": "97.9%"}
{"smiles": "CCOC(=O)c1sc2nc(CSc3ccccc3)[nH]c(=O)c2c1C", "fluorescence response (% of DMSO)": "106%"}
{"smiles": "Cc1cc(C(=O)NC2CCN(Cc3ccccc3)CC2)n[nH]1", "fluorescence response (% of DMSO)": "96.6%"}
{"smiles": "Cc1ccc(S(=O)(=O)CCC(=O)Nc2nnc(CC(C)C)s2)cc1", "fluorescence response (% of DMSO)": "99.8%"}
{"smiles": "CSc1ccc(/C=C2\\NC(=O)NC2=O)cc1", "fluorescence response (% of DMSO)": "95.8%"}
{"smiles": "Cn1c(=O)c2c(nc(N3CCOCC3)n2CCNC2=NCCC2)n(C)c1=O", "fluorescence response (% of DMSO)": "99.8%"}
{"smiles": "CN(Cc1ccccc1)C(=O)c1cccc(C(=O)N(C)Cc2ccccc2)c1", "fluorescence response (% of DMSO)": "101%"}
{"smiles": "O=c1[nH]c(SCc2ccccc2)nnc1-c1ccccc1", "fluorescence response (% of DMSO)": "98.2%"}
{"smiles": "Cc1nc(Nc2ccccc2F)c2nnn(Cc3ccccc3Cl)c2n1", "fluorescence response (% of DMSO)": "99.8%"}
{"smiles": "CN/C(=C\\[N+](=O)[O-])NCCSCc1csc(CN(C)C)n1", "fluorescence response (% of DMSO)": "99.2%"}
